TDP1 cell CPT: qHTS for Inhibitors of human tyrosyl-DNA phosphodiesterase 1 (TDP1): qHTS in cells in presence of CPT; chicken DT40 Tdp1-/-;hTDP1 cells + 20 nM CPT, ATP luminescence, 48 h; 12% of 420,000 active; AID 686979, 2013; Potency, µM (highest dose often 46.2 µM), hits mostly inhibitors; note: nearly all actives have a fitted effect of over 55% in size
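Chicken DT40 Tdp1-/- cells complemented with human TDP1, 400 cells/well, exposed to compounds plus 20 nM camptothecin for at least 48 h at 37 C; viability read as ATP content by CellTiter-Glo luminescence.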
ATXN2 expr inh: Primary qHTS for Inhibitors of ATXN expression. HEK-293 ATXN2-luciferase reporter, luminescence, 24 h. Potency, µM (top dose mostly 57 µM), actives largely listed as inhibitors. 0.72% of 360,000 active. AID 1745845, 2022; note: nearly all actives have a fitted effect of over 55% in size
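ATXN2-luciferase reporter cells (luciferase flanked by upstream and downstream ATXN2 gene portions) were treated 24 h at 37 °C with compounds at up to 57 uM. SteadyGlo luminescence gave expression; GF-AFC fluorescence gave viability.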
TDP1 cell noCPT: qHTS for Inhibitors of human tyrosyl-DNA phosphodiesterase 1 (TDP1): qHTS in cells in absence of CPT; AID 686978, 2013; Potency, µM (titrated, usually from 46.2 µM), most hits filed as inhibitors; DT40 Tdp1-/- hTDP1 cells, no CPT, ATP luminescence, 48 h; 15% of 420,000 active; note: nearly all actives have a fitted effect of over 55% in size
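Chicken DT40 Tdp1-/- cells complemented with human TDP1, screened without camptothecin (DMSO vehicle only), 400 cells/well. Compounds pin-transferred, cells incubated at 37 °C for at least 48 hr. Growth read as ATP-dependent luminescence (CellTiter-Glo, 30 min at RT).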
TGFb inhibitor: qHTS for Inhibitors of TGF-b; HepG2 CAGA-GFP TGF-b/SMAD3 reporter, GFP fluorescence, 18 h; TGF-beta stimulated, 500 pg/mL final; Potency, µM (doses to about 46.1 µM), usual class: inhibitors; 1.2% of 410,000 active; AID 588855, 2011; note: nearly all actives have a fitted effect of over 65% in size
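Per well, imaged GFP fluorescence of HEPG2 CAGA-GFP cells gives the signal; cells get compound, then TGF-beta (500 pg/mL final), 18 h at 37 degrees C; %Activity versus -TGF-beta and +DMSO controls.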
S2 tox: Viability Counterscreen for Primary qHTS for Inhibitors of ATXN expression. S2 cells (HEK-293 line with an ATXN2-luciferase reporter) viability, CellTiter-Fluor protease fluorescence, 24 h. 0.49% of 400,000 active. Potency, µM (series often up to 56.7 µM), actives largely listed as cytotoxic. AID 651635, 2014; note: nearly all actives have a fitted effect of over 40% in size
HepG2 tox-1: qHTS for Inhibitors of TGF-b: Cytotox Counterscreen. HepG2 CAGA-GFP viability, ATP luminescence, 18 h. Potency, µM (doses to about 46.1 µM), most hits filed as cytotoxic. 0.76% of 410,000 active. AID 588856, 2011
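CellTiter-Glo luminescence gave cytotoxicity after 18 hours at 37 degrees C. The cells were HepG2 CAGA-GFP in 1% FBS DMEM, stimulated with 500 pg/mL TGF-beta after compound addition. %Activity was normalised to no-cell wells (complete cell-killing) and DMSO (no toxicity), and curves were fitted and classified.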
TGFb CAGA inh: qHTS for Inhibitors of TGF-b: Confirmation of Cherry Picks; HepG2 CAGA-GFP TGF-b reporter, GFP fluorescence, 18 h; cells stimulated with TGF-beta, 500 pg/mL; 63% of 1,600 active; shares compounds with TGFb inhibitor; Potency, µM (highest dose often 46.1 µM), hits mostly inhibitors; AID 720534, 2013; note: nearly all actives have a fitted effect of over 65% in size
HepG2 tox-2: qHTS for Inhibitors of TGF-b: Cytotox Counterscreen for Cherry Picks; shares compounds with TGFb inhibitor; HepG2 CAGA-GFP viability, ATP luminescence, 18 h; cells stimulated with TGF-beta, 500 pg/mL; Potency, µM (highest dose often 46.1 µM), most hits filed as inhibitors; 27% of 1,600 active; note: nearly all actives have a fitted effect of over 70% in size
TGFb CCL64 inh: qHTS for Inhibitors of TGF-b: CCL64 Cells Orthogonal Assay for Cherry Picks. shares compounds with TGFb inhibitor. CCL64 CAGA-GFP reporter, TGF-b stimulated, GFP fluorescence, 18 h. Potency, µM (highest dose often 46.1 µM), actives largely listed as inhibitors. 41% of 1,600 active. AID 720536, 2013; note: nearly all actives have a fitted effect of over 65% in size
COP TGFb inh: qHTS for Inhibitors of TGF-b: Hit Validation in HepG2 Cells using COP promoter. shares compounds with TGFb inhibitor. HepG2 COP-GFP TGF-b reporter, GFP fluorescence, 18 h; cells stimulated by added recombinant TGF-beta. Potency, µM (top dose mostly 46.1 µM), hits mostly inhibitors. 3% of 1,600 active. AID 720537, 2013; note: nearly all actives have a fitted effect of over 70% in size
A number is an active result; 0 = inactive; ? = inconclusive; - = not tested or not shown; [ ] = dose if it differs, or a comment. This is a sample that favours compounds with a hit; in the whole collection about 17% have one here. Calls come from the whole dose curve; as a rule, active = well fitted curve in the direction sought with a large enough effect; inconclusive = small, poorly fitted or top-dose-only effect, or another doubt; inactive = no such curve, though single readings can be large; an effect the other way counts as inactive or inconclusive.

SMILES	TDP1 cell CPT	ATXN2 expr inh	TDP1 cell noCPT	TGFb inhibitor	S2 tox	HepG2 tox-1	TGFb CAGA inh	HepG2 tox-2	TGFb CCL64 inh	COP TGFb inh
Cc1ccnc(NS(=O)(=O)c2ccc(NC(=O)c3ccc(S(=O)(=O)N4CCCC4)cc3)cc2)n1	0	0	0	0	0	0	-	-	-	-
O=S(=O)(Nc1cc(Sc2ncn[nH]2)c(O)c2ccccc12)c1ccccc1	1.16µM	?	2.06µM	2.51µM	?	3.55µM	7.31µM	?	5.8µM	?
Cc1ccc(Cl)c(NC(=O)CN2C(=O)C(C)N(c3ccc(F)cc3)C2=O)c1Cl (centres undefined)	0	-	?	0	0	0	-	-	-	-
CC(C)C[C@H]1CNC(=O)C(=O)N1CC1CCN(CC2CCC(C)CC2)CC1 (some centres undefined)	0	0	0	0	0	0	-	-	-	-
CC(C)C[C@@H](CN1CCC[C@@H]1CN1C(=S)NC[C@@H]1Cc1ccc(O)cc1)N1C[C@H](Cc2ccc(O)cc2)N(CC2CCCCC2)C1=S	18.4µM	?	16.4µM	7.08µM	25.1µM	0	16.4µM	?	5.8µM	?
O=C1C(Cl)=C(Nc2ccccc2)C(=O)c2ccccc21	2.06µM	?	2.91µM	4.47µM	28.2µM	6.31µM	3.26µM	6.51µM	?	0
C#CCn1c(S(=O)(=O)Cc2ccc(C)cc2)nc(-c2ccccc2)c1-c1ccccc1	?	0	?	0	0	0	-	-	-	-
COc1ccc(-c2csc(Nc3ccc(Oc4ccccc4)cc3)n2)cc1	18.4µM	?	16.4µM	11.2µM	?	0	7.31µM	0	0	0
CNC(=S)N1CCc2cc(OC)c(OC)cc2C1COc1ccc(F)cc1 (centres undefined)	0	0	0	0	0	0	-	-	-	-
O=C(NCc1nnc(SCc2ccc(F)cc2)n1-c1ccc(F)cc1)C12CC3CC(CC(C3)C1)C2	14.6µM	0	29.1µM	15.8µM	0	0	?	?	?	0
Cc1ccc(Cl)cc1NS(=O)(=O)c1ccc2c(c1)NC(=O)CCS2	-	?	-	0	0	0	-	-	-	-
Cc1ccc(NC(=O)c2nc[nH]c2C(=O)NCCCNC(=O)c2[nH]cnc2C(=O)Nc2ccc(C)cc2)cc1	16.4µM	0	?	?	0	0	?	?	?	?
Cc1nn(-c2ccccc2)c2c1C(O)CC(C)(C)C2 (centres undefined)	0	0	0	0	0	0	-	-	-	-
O=C(NC(Cc1ccccc1)C(=O)O)/C(=C/c1ccc(Br)cc1)NC(=O)c1ccc(Br)o1 (centres undefined)	0	0	0	0	0	0	-	-	-	-
COc1ccc(N2CCc3c(C)nc4c(OC)cccc4c32)cc1	4.61µM	0[11.3 µM]	2.91µM	11.2µM	?	0	14.6µM	?	25.9µM	0
CC1(C(=O)Nc2ccc3c(c2)OCCO3)CCN1Cc1ccc(-c2ccccn2)cc1 (centres undefined)	?	0	?	0	0	0	-	-	-	-
Cc1ccc(S(=O)(=O)N2CCN(C(=O)COC(=O)COc3ccc(Cl)cc3)CC2)c(C)c1	0	0	0	0	0	0	-	-	-	-
COc1ccc(NCc2nc3ccccc3n2CCOc2ccc(C)cc2)cc1	16.4µM	?	16.4µM	14.1µM	?	0	13µM	?	8.2µM	0
CCc1c(C)nc2c(-c3ccccc3)c[nH]n2c1=O	?	0	?	0	0	0	-	-	-	-
O=C(Cc1cccc(NC(=O)C2CCCN(C(=O)C3CCCCC3)C2)c1)Nc1cccc(C(=O)N2CCCC2)c1 (centres undefined)	0	0	0	?	0	0	?	0	0	0
O=C(CCNc1cccc(F)c1)c1cccc([N+](=O)[O-])c1	5.8µM	0	4.11µM	12.6µM	0	0	10.3µM	?	?	0
COc1cc(F)c(C(C)C)cc1-c1ccc(C(F)(F)F)cc1CN1C(=O)O[C@H](c2cc(C(F)(F)F)cc(C(F)(F)F)c2)[C@@H]1C	-	0	-	-	-	-	-	-	-	-
Cn1nnc2c(N3CCN(c4ccccc4Cl)CC3)ncnc21	?	-	?	0	-	0	-	-	-	-
O=C(Cc1ccc(Cl)cc1)Nc1ncc([N+](=O)[O-])s1	0	0	0	0	0	0	-	-	-	-
CCc1ccc(CN(C)C(=O)c2cc(COc3cccc4cnccc34)on2)cc1	9.2µM	-	6.51µM	10µM	0	0	?	?	?	0
SMILES	TDP1 cell CPT	ATXN2 expr inh	TDP1 cell noCPT	TGFb inhibitor	S2 tox	HepG2 tox-1	TGFb CAGA inh	HepG2 tox-2	TGFb CCL64 inh	COP TGFb inh
CC1CCCCN1C(=O)CSc1nc(C2CC2)nc2ccccc12 (centres undefined)	?	0	?	0	0	0	-	-	-	-
O=C1C(Cl)=C(NCc2cccnc2)C(=O)c2ccccc21	13µM	?	8.2µM	3.16µM	?	1.41µM	4.61µM	6.51µM	?	16.4µM
CCCN(C)C[C@H]1OCc2cnnn2CCCC(=O)N([C@H](C)CO)C[C@@H]1C	0	0	0	0	0	0	-	-	-	-
O=c1[nH]c(C2CCN(S(=O)(=O)c3ccc(F)cc3)CC2)nc2c1nnn2Cc1ccc2c(c1)OCCO2	?	-	?	15.8µM	0	0	14.6µM	0	?	0
CCOC(=O)c1c(C)[nH]c(C(=O)OCC(=O)NCCc2ccc(OCC)c(OCC)c2)c1C	6.51µM	0	5.17µM	?	0	0	?	?	0	0
O=S1(=O)[C@H]2CC3O[C@]2(C[C@@H]3c2ccc(F)cc2)CN1Cc1ccc(Cl)cc1	?	0	?	7.08µM	0	0	?	0	0	0
Cc1ccccc1NC(=O)c1ccc(Nc2c([N+](=O)[O-])cc([N+](=O)[O-])c3ccccc23)cc1	?	0	23.1µM	?	0	0	?	0	0	0

Compound activity as filed in PubChem.
